One experiment concerns Staphylococcus aureus. Conditions: Concentration 20 uM; ASSAY_TEST Inhibition of Bacterial Growth; detection method Absorption (OD600); MEDIA CAMHB; plate type 384well; NBS; CORNING #3640; time 18 hr.
Another experiment has as its system Escherichia coli. To be noted: Concentration 20 uM; ASSAY_TEST Inhibition of Bacterial Growth; detection method Absorption (OD600); MEDIA CAMHB; plate type 384well; NBS; CORNING #3640; time 18 hr.

Potency and affinity values are given separately.

Turning to `Nc1nc2c(ncn2COC(CO)CO)c(=O)[nH]1` [GANCICLOVIR], the Inhibition was determined as 7.88% in the experiment on Staphylococcus aureus and 0.63% with Escherichia coli.

Turning to `CC1(C)O[C@@H]2C[C@H]3[C@@H]4C[C@H](F)C5=CC(=O)C=C[C@]5(C)[C@H]4[C@@H](O)C[C@]3(C)[C@]2(C(=O)CO)O1` [FLUNISOLIDE], the Inhibition is listed as 6.94% in the experiment with Staphylococcus aureus and 3.33% in the experiment with Escherichia coli.

For `CSc1ccc2c(c1)N(CCC1CCCCN1C)c1ccccc1S2.Cl` (configuration not stated) [THIORIDAZINE HYDROCHLORIDE], the Inhibition with Staphylococcus aureus was 2.86%; in the experiment on Escherichia coli, 7.48%.

Turning to `CSc1nc2cc(Cl)c(Oc3cccc(Cl)c3Cl)cc2[nH]1` [TRICLABENDAZOLE], the Inhibition in the experiment with Staphylococcus aureus is 7.06%; in the experiment with Escherichia coli it was -5.3%.

Turning to `CC(=O)OCC(=O)[C@@]1(O)CC[C@H]2[C@@H]3CCC4=CC(=O)C=C[C@]4(C)[C@H]3[C@@H](O)C[C@@]21C` [PREDNISOLONE ACETATE], the Inhibition with Staphylococcus aureus is listed as 11.59%; in the experiment on Escherichia coli, 1.81%.

In the case of `CC1=C(/C=C/C(C)=C/C=C/C(C)=C/C(=O)O)C(C)(C)CCC1` [TRETINOIN], the Inhibition was 13.92% with Staphylococcus aureus and 7.4% in the experiment on Escherichia coli.

In the case of `CN1CCN(c2nc3cc(C(F)(F)F)ccc3n3cccc23)CC1.O=C(O)/C=C\C(=O)O.O=C(O)/C=C\C(=O)O`, the Inhibition with Staphylococcus aureus is on record as 3.37%; in the experiment on Escherichia coli it was 4.75%.

For the compound `Cc1ccc(S(=O)(=O)NC(=O)NN2CCCCCC2)cc1` [TOLAZAMIDE], the results for the Inhibition with Staphylococcus aureus and with Escherichia coli were 2.29% and -1.66%, respectively.

As to `CCCCC(=O)N(Cc1ccc(-c2ccccc2-c2nnn[nH]2)cc1)[C@H](C(=O)O)C(C)C`, the Inhibition in the experiment with Staphylococcus aureus was 14.82%; in the experiment with Escherichia coli, 3.3%.

For the compound `CC(=O)OCC(CCn1cnc2cnc(N)nc21)COC(C)=O` [FAMCICLOVIR], the results for the Inhibition with Staphylococcus aureus and with Escherichia coli were 12.23% and 6.38%, respectively.

Take `CCOC(=O)C1=C(C)NC(C)=C(C(=O)OC)C1c1cccc(Cl)c1Cl` (configuration not stated) [FELODIPINE]: the Inhibition worked out at 13.21% with Staphylococcus aureus and 4.41% with Escherichia coli.

Turning to `COc1ccccc1N1CCN(CCCNc2cc(=O)n(C)c(=O)n2C)CC1.Cl` [URAPIDIL HYDROCHLORIDE], the Inhibition is recorded as 12.2% in the experiment on Staphylococcus aureus and 0.81% in the experiment on Escherichia coli.

Take `COC(=O)Nc1nc2cc(C(=O)c3ccccc3)ccc2[nH]1` [MEBENDAZOLE]: the Inhibition with Staphylococcus aureus amounted to 7.86%; in the experiment with Escherichia coli, 3.86%.

Consider `CN1CCC(=C2c3ccccc3CC(=O)c3sccc32)CC1.O=C(O)/C=C/C(=O)O` [KETOTIFEN FUMARATE], for which the results for the Inhibition with Staphylococcus aureus and in the experiment on Escherichia coli were 6.88% and 3.55%, respectively.

Take `CC(COc1ccccc1)NC(C)C(O)c1ccc(O)cc1.Cl` (configuration not stated) [ISOXSUPRINE HYDROCHLORIDE]: the Inhibition with Staphylococcus aureus is 10.12%; with Escherichia coli, -2.1%.

In the case of `O=C([O-])c1cc(=O)c2c(OCC(O)COc3cccc4oc(C(=O)[O-])cc(=O)c34)cccc2o1.[Na+].[Na+]` [CROMOLYN SODIUM], the Inhibition in the experiment on Staphylococcus aureus is 9.1%; with Escherichia coli it was -1.24%.

In the case of `NS(=O)(=O)c1cc2c(cc1C(F)(F)F)NCNS2(=O)=O` [HYDROFLUMETHIAZIDE], the Inhibition in the experiment on Staphylococcus aureus came out at 14.86%; with Escherichia coli it was 7.25%.

Turning to `CCC(=O)[N-]S(=O)(=O)c1ccc(-c2c(-c3ccccc3)noc2C)cc1.[Na+]` [PARECOXIB SODIUM], the figures for the Inhibition in the experiment on Staphylococcus aureus and in the experiment with Escherichia coli were 0.13% and 6.4%, respectively.

Turning to `CC(=O)Nc1ccc(CC(=O)O)cc1` [ACTARIT], the Inhibition is listed as -0.71% with Staphylococcus aureus and 3.54% in the experiment on Escherichia coli.

In the case of `CCCc1nc(C(C)(C)O)c(C(=O)OCc2oc(=O)oc2C)n1Cc1ccc(-c2ccccc2-c2nnn[nH]2)cc1` [OLMESARTAN MEDOXOMIL], the Inhibition with Staphylococcus aureus was 10.76%; in the experiment with Escherichia coli, -6.4%.

With `CCOC(=O)[C@H](CCc1ccccc1)N[C@@H](C)C(=O)N1[C@H](C(=O)O)C[C@@H]2CCC[C@@H]21`, the Inhibition with Staphylococcus aureus was found to be 17.44%; in the experiment on Escherichia coli, 1.83%.

For the compound `CN(C)CCOC(c1ccc(Cl)cc1)c1ccccn1.O=C(O)/C=C\C(=O)O` (configuration not stated) [CARBINOXAMINE MALEATE], the Inhibition in the experiment with Staphylococcus aureus stood at 10.84%; in the experiment on Escherichia coli, 3.54%.

On to `CCCCC1=NC2(CCCC2)C(=O)N1Cc1ccc(-c2ccccc2-c2nnn[nH]2)cc1` [IRBESARTAN], for which the Inhibition in the experiment on Staphylococcus aureus is recorded as 6.34%; in the experiment on Escherichia coli it was -3.35%.

With `CN(CCO)CC(O)Cn1cnc2c1c(=O)n(C)c(=O)n2C.O=C(O)c1cccnc1` (configuration not stated) [XANTHINOL NIACINATE], the Inhibition in the experiment on Staphylococcus aureus is 15.77%; in the experiment with Escherichia coli it was -0.5%.

On to `COC(=O)C1=C(C)NC(C)=C(C(=O)OCCN(C)Cc2ccccc2)C1c1cccc([N+](=O)[O-])c1.Cl` (configuration not stated) [NICARDIPINE HYDROCHLORIDE], for which the Inhibition is listed as -1.65% in the experiment on Staphylococcus aureus and 2.23% in the experiment with Escherichia coli.

On to `CC(=O)CCCCn1cnc2c1c(=O)n(C)c(=O)n2C` [LOMIFYLLINE], for which the Inhibition is listed as 12.49% in the experiment with Staphylococcus aureus and 5.02% in the experiment with Escherichia coli.

For orientation: Inhibition means the relative decrease from the control value, in per cent.

The values are drawn from ChEMBL document CHEMBL4513141, “CO-ADD screening of NIH (USA) - Clinical Collection” (2021).
